A number with no mark means an inactive call. No rule for the calls is given here.
Biological target: Pantothenate synthetase (Mycobacterium tuberculosis (strain ATCC 25618 / H37Rv)) (UniProt P9WIL5)
Experiment: Recombinant Mtb pantothenate synthetase (PanC) inhibitors, coupled enzyme, confirmatory (AID 375);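 also: 0% = full reaction with vehicle and 100% = no enzyme background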
Details: coupled enzyme assay; at 10 µM, active compounds read high

Chain of Pantothenate synthetase (Mycobacterium tuberculosis (strain ATCC 25618 / H37Rv)) (P9WIL5 whole entry, looked up): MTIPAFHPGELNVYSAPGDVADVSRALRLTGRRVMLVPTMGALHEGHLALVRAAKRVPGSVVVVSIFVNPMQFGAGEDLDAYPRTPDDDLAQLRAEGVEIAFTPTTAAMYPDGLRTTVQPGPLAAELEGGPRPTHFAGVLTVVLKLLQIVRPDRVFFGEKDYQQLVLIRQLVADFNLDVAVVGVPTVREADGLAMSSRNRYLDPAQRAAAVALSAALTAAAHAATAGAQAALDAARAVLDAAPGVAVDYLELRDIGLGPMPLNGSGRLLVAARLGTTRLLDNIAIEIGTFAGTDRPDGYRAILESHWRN

SMILES	inhibition [%]
CCn1nnnc1SCC(=O)Nc1nnc(C(C)C)s1	3
O=C(OC1CCOC1=O)c1ccc(S(=O)(=O)N2CCCCCC2)cc1 (stereo not given)	0
CCOCC(O)CS(=O)Cc1ccccc1 (stereo not given)	0
CCn1cc(C(=O)N2CCCC2)c(=O)c2cc(S(=O)(=O)N3CCOCC3)ccc21	0
O=C(c1ccco1)N1CCN(S(=O)(=O)c2ccc3c(c2)CCN3C(=O)C2CCC2)CC1	0
CCOC(=O)CC(=O)Nc1c(C)cc(C)cc1C	4
CCOC(=O)C(NC(=O)OC(C)C)(Nc1nccs1)C(F)(F)F (stereo not given)	2
Cc1cccc(N2CCN(C(=O)Cn3nc(Cc4ccncc4)c4ccccc4c3=O)CC2)c1C	4
CC(C)OC(=O)C(C)(C)Oc1ccc(C(=O)c2ccc(Cl)cc2)cc1	0
O=C(Nc1ccncc1)c1cncc(Br)c1	0
CCOC(=O)N1CCC(Nc2c(-c3ccc(C)cc3)c(=O)c2=O)CC1	0
CC(=O)Nc1sc2c(c1C#N)CCCCC2	7
Cc1noc(C)c1CSc1nc2cc(S(=O)(=O)N3CCOCC3)ccc2o1	0
O=C(COC(=O)c1cccc(S(=O)(=O)N2CCc3ccccc32)c1)NC1CCS(=O)(=O)C1 (stereo not given)	0
CC(c1nnc(SCC(=O)Nc2sccc2C#N)n1-c1ccc(Cl)cc1)N(C)C (stereo not given)	0
COc1cc2c(cc1NC(=O)CN1CCN(S(=O)(=O)c3ccc(F)cc3)CC1)oc1ccccc12	0
CC1(C)CC(=O)N(CC(=O)NCc2ccccc2)c2ccccc2S1(=O)=O	0
CCOc1ccc2nc(NC(=O)C3CCCN(S(=O)(=O)c4c(C)noc4C)C3)sc2c1 (stereo not given)	0
Cn1cccc1Cc1nnc(SCC(=O)Nc2ccccc2F)n1-c1ccc(F)cc1	0
C[C@]12CCC(=O)C=C1CC[C@@H]1[C@@H]2CC[C@@]2(C)[C@H]1CC[C@]2(O)C(=O)CO	0

SMILES	inhibition [%]
CC(=O)c1cnc2cc(-c3ccccc3)nn2c1C	0
Cc1oc(-c2ccccc2F)nc1CS(=O)(=O)CC(=O)N1CCN(Cc2ccccc2)CC1	0
CC(=O)Nc1ccc(S(=O)(=O)N2CCN=C2C)cc1	3
Cc1cc(C(=O)O)ccc1-n1c(C)ccc1C	6
O=C(CCc1nc2ccccc2[nH]1)Nc1ccc2c(c1)OCO2	0
COc1cc(OC)cc(-c2nc3nc(C)c(CCC(=O)O)c(C)n3n2)c1	0
Cc1ccc2[nH]c(=O)c(CN(CCc3ccccc3)Cc3nnnn3CC3CCCO3)cc2c1 (stereo not given)	2
Cc1nnc2c3ccccc3c(-c3ccccc3)nn12	0
CC(C)(C)OC(=O)NC(CCNC=C1C(=O)OC(C)(C)OC1=O)C(=O)O (stereo not given)	4
CC(C)CNS(=O)(=O)c1ccc(CCC(=O)NCc2ccco2)cc1	2
CC(C)(C)n1ncc2c(=O)n(CC(=O)NCCc3ccccc3)cnc21	4
COC(=O)Cn1c2c(c3cc(C)ccc31)CCCC2	1
COCCCN1C(=O)C(O)=C(C(C)=O)C1c1ccccn1 (stereo not given)	3
COc1cccc(C(=O)NCc2nnc(SCC(=O)Nc3nccs3)n2-c2ccccc2)c1	2
COc1ccc(-c2ccc(-c3noc(-c4cccs4)n3)c(OC)n2)cc1	0
O=C1c2ccccc2C(=O)N1CCCn1nnc(-c2ccc(N3CCOCC3)cc2)n1	3
COc1cc(OC)c(C2N(C)c3ccccc3N2C)cc1OC	0
COc1ccc(OCC(O)Cn2c(Br)nc3c2c(=O)[nH]c(=O)n3C)cc1 (stereo not given)	11
NC(=O)C1(N2CCCCC2)CCN(CC(=O)Nc2cc(Cl)ccc2Cl)CC1	3
O=C(Nc1cccc(Cl)c1)N1CCN(c2ncccn2)CC1	1
